Measurements as given in PubChem BioAssay.
A number with no mark means an inactive call. For part of these data: Results with a measured potency or affinity are listed apart. Active and inactive are the calls of the source. Unless noted, the rule behind the calls is not given here.

What was measured:
[1] = antimalarial activity against Dd2 strain (AID 2302;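 active = growth inhibition above 50% at the single 2 µM test dose, taken to imply half-maximal potency below 2 µM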;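 note: 0% = DMSO untreated growth and 100% = chloroquine plus artemisinin killed control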); conditions: P. falciparum Dd2 in RBCs, LDH growth readout, 72 h; at 2 µM; stronger effect = higher value
[2] = human hepatoma cell viability loss – ATP luminescence, cytotoxicity control for P. falciparum antimalarial project, primary screen (AID 2303;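 active = inhibition above 50%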;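 note: 0% = DMSO wells and 100% = digitonin-killed cells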); conditions: HepG2 viability, 24-48 h, at 10 µM, stronger effect = higher value
[3] = biological target: L-lactate dehydrogenase (Plasmodium falciparum (isolate CDC / Honduras)) (UniProt Q27743); experiment: PfLDH activity inhibition – cell lysate, 3D7 strain, counter-screen for P. falciparum growth inhibition project (AID 2304);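 note: 0% = vehicle and 100% = reference inhibitor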; conditions: P. falciparum 3D7 crude extract, LDH APAD/NBT absorbance; at 2 µM; stronger effect = higher value
[4] = inhibition of 3D7 malaria parasite growth – strain 3D7 (AID 2306);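 note: 0% = DMSO wells and 100% = chloroquine plus artemisinin control wells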; conditions: P. falciparum 3D7 erythrocytic growth, LDH absorbance, 72 h; at 2 µM; stronger effect = higher value
[5] = biological target: Calcium-dependent protein kinase 1 (Plasmodium falciparum (isolate 3D7)) (UniProt P62344); experiment: PfCDPK1 kinase inhibitors, biochemical, TCAMS library (AID 1159585; cut-off not given, nearly all actives have IC50 up to about 0.98 µM;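 note: inhibitors leave more ATP so luminescence rises with inhibition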); conditions: recombinant PfCDPK1, Kinase-Glo ATP depletion luminescence
[6] = biological target: Plasmodium falciparum protein kinase 6 (PK6, PF3D7_1337100) (UniProt Q8IDW1); experiment: PfPK6 kinase inhibitors, biochemical, TCAMS library (AID 1159586); conditions: recombinant PfPK6, Kinase-Glo ATP depletion luminescence
[7] = biological target: Protein kinase 7 (PK7), Plasmodium falciparum 3D7 (PF3D7_0213400) (UniProt Q7YTF7); experiment: inhibition of Plasmodium PK7 catalytic activity – biochemical, TCAMS antimalarial set, Kinase-Glo luminescence (AID 1159587); conditions: recombinant PfPK7, Kinase-Glo ATP depletion luminescence
[8] = biological target: Calcium-dependent protein kinase 4 (Plasmodium falciparum (isolate 3D7)) (UniProt Q8IBS5); experiment: PfCDPK4 kinase inhibitors, biochemical, TCAMS library (AID 1159588; cut-off not given, nearly all actives have IC50 up to about 0.91 µM); conditions: recombinant PfCDPK4, Kinase-Glo ATP depletion luminescence
Calcium-dependent protein kinase 4 (Plasmodium falciparum (isolate 3D7)), sequence (Q8IBS5 whole entry, looked up): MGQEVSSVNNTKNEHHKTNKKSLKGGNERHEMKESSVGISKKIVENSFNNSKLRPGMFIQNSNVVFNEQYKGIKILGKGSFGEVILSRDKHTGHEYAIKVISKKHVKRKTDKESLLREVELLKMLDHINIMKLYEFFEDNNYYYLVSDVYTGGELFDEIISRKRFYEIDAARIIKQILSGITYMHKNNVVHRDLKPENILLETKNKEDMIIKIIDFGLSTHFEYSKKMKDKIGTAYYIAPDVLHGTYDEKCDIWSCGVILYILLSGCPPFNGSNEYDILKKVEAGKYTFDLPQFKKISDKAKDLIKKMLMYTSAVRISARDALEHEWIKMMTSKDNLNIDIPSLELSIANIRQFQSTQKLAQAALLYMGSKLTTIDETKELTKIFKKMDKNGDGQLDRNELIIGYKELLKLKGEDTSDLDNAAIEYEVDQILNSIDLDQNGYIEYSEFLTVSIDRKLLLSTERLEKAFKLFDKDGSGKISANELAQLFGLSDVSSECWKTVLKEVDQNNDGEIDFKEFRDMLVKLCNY

Protein kinase 7 (PK7), Plasmodium falciparum 3D7 (PF3D7_0213400), sequence (Q7YTF7 1-343): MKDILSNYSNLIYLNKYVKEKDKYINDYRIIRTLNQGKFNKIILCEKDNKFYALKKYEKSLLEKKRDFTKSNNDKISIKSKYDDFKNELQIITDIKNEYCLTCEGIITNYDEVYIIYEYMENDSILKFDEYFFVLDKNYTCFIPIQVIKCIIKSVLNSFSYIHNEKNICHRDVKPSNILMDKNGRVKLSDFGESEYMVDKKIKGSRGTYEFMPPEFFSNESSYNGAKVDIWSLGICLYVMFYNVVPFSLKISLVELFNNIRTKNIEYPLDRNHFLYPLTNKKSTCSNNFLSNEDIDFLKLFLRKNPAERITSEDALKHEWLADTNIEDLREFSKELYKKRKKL
Plasmodium falciparum protein kinase 6 (PK6, PF3D7_1337100), sequence (Q8IDW1 1-305): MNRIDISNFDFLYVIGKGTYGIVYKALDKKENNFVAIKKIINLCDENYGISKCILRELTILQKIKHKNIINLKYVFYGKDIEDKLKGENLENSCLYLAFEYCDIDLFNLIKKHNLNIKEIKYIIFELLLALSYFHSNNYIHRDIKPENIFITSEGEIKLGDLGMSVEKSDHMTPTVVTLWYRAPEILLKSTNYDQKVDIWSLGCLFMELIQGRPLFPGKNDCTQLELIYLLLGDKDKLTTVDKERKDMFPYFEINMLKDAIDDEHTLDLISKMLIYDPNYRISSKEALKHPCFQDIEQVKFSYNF
L-lactate dehydrogenase (Plasmodium falciparum (isolate CDC / Honduras)), sequence (Q27743 whole entry, looked up): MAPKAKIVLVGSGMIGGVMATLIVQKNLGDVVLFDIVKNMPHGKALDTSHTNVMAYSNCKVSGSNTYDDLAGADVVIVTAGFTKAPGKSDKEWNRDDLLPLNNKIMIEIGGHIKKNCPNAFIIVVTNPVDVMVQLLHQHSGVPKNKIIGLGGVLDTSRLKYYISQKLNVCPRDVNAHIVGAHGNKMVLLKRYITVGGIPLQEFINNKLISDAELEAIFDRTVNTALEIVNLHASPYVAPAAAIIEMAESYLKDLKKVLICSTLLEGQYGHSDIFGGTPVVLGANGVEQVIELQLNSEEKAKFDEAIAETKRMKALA
Calcium-dependent protein kinase 1 (Plasmodium falciparum (isolate 3D7)), sequence (P62344 whole entry, looked up): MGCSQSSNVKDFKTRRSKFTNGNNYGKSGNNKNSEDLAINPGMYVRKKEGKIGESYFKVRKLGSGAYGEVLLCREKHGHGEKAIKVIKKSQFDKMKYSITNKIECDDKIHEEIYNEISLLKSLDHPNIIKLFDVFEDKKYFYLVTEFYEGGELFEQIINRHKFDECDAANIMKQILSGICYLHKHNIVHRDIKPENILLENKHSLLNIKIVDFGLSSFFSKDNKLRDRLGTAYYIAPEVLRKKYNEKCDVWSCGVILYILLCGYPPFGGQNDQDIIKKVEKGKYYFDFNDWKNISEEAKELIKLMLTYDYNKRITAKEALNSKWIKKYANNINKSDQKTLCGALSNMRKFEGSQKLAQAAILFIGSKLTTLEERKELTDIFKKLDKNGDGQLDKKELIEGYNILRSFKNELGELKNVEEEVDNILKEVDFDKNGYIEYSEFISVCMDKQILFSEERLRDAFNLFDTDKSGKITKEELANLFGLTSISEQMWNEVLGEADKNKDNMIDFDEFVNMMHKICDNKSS

Compound | growth inhibition [1] | inhibition [2] | inhibition [3] [%] | growth inhibition [4] | outcome [5] | outcome [6] | outcome [7] | outcome [8]
CCOC(=O)c1cn(CC)c2cc(O[C@@H]3CCN(C(=O)OC(C)(C)C)C3)ccc2c1=O | 94% (active) | 13% | -8 | 97% (active) | inactive | inactive | inactive | inactive
Cc1cc(NN=Cc2cccc(Cl)c2)c2cc(F)ccc2n1 | 100% (active) | 1% | -5 | 101% (active) | inactive | inactive | inactive | inactive
O=C(Nc1cccc(CN2CCN(Cc3ccc(O)cc3)CC2)c1)c1cc2ccccc2o1 | 12% | 8% | -3 | 81% (active) | inactive | inactive | inactive | inactive
O=C(Cc1cnc[nH]1)Nc1cccc(-c2cccc(-c3nc4ccc(F)cc4[nH]3)c2)c1 | 97% (active) | 21% | 2 | 101% (active) | inactive | inactive | inactive | inactive
O=c1cc(NCCC(CNCc2cc3ccccc3o2)NCc2cc(Br)cc(Br)c2)[nH]c2ccccc12 (configuration not stated) | 94% (active) | 6% | 2 | 100% (active) | inactive | inactive | inactive | inactive
Cc1cc(N[C@@H](Cc2ccccc2)C(=O)NCc2cccc(F)c2)nc(NCCc2cccnc2)n1 | 40% | 18% | -2 | 92% (active) | inactive | inactive | inactive | inactive
Nc1cccc(CNCc2cccc(-c3csc(-c4nc5ccccc5[nH]4)c3)c2)c1 | 63% (active) | 13% | 4 | 102% (active) | inactive | inactive | inactive | inactive
CCCCCCc1cc2cc(-c3nc(-c4ccc(OC)cc4)cs3)c(=O)oc2cc1O | 93% (active) | 45% | -6 | 97% (active) | inactive | inactive | inactive | inactive
CC(CN1CCN(C)CC1)C(=O)Nc1cccc(-c2ccc(-c3nc4ccccc4[nH]3)cc2)c1 (configuration not stated) | 38% | 2% | -1 | 95% (active) | inactive | inactive | inactive | inactive
O=C(Nc1cccc(-c2ccc(CN3CCC(O)CC3)cc2)c1)c1ccc(Cl)cc1 | 8% | 46% | 4 | 95% (active) | inactive | inactive | inactive | inactive
CCCN(CCCCCCNCCc1ccc(Cl)cc1)CCc1ccc(O)c(O)c1 | 11% | 26% | -3 | 91% (active) | inactive | inactive | inactive | inactive
CCN(CC)CCCN1CCN(C(=O)c2cccc(-c3noc(C(F)(F)F)n3)c2)CC1 | 74% (active) | -10% | 7 | 91% (active) | inactive | inactive | inactive | inactive
CC(C)Sc1nc2c(c(=O)n1Cc1ccco1)C1(CCCC1)Cc1ccccc1-2 | 10% | 8% | 4 | 98% (active) | inactive | inactive | inactive | inactive
CC(=O)Oc1cc(C)ccc1C1CCN(CCCCNC(=O)c2ccc(-c3ccc(C(F)(F)F)cc3)cc2)CC1 | 94% (active) | 54% (active) | -7 | 100% (active) | inactive | inactive | inactive | inactive
CN(C)c1ccc(CN2CCC(NC(=O)c3ccc(-c4ccccc4F)s3)CC2)cc1 | 27% | 41% | -3 | 86% (active) | inactive | inactive | inactive | inactive
CCOc1ccccc1CON1C(N)=NC(N)=NC1(C)C | 1% | 66% (active) | -2 | 90% (active) | inactive | inactive | inactive | inactive
Cc1ccc(NC(=O)Nc2ccccc2)cc1-c1ccc(C(=O)Nc2ccncc2)cc1 | 52% (active) | 67% (active) | 0 | 99% (active) | inactive | inactive | inactive | inactive
Cc1ncc(CN2CCC(C(=O)Nc3ccc(-c4nc5ccccc5o4)cc3)CC2)s1 | 92% (active) | -14% | 1 | 82% (active) | inactive | inactive | inactive | inactive
Cn1cncc1CCN(Cc1ccc(-c2ccc(C(F)(F)F)cc2)cc1)C(=O)Cn1c(SCc2cccc(F)c2F)cc(=O)c2ccccc21 | 90% (active) | 24% | -5 | 99% (active) | inactive | inactive | inactive | inactive
Cc1cc(Nc2ccc(C)c(Cl)c2)n2ncnc2n1 | 91% (active) | 6% | -1 | 98% (active) | inactive | inactive | inactive | inactive

Compound | growth inhibition [1] | inhibition [2] | inhibition [3] [%] | growth inhibition [4] | outcome [5] | outcome [6] | outcome [7] | outcome [8]
C=C(C)C1CC=C(CN2CCCC(n3ccc4cc(NC(=O)c5ccco5)ccc43)CC2)CC1 (configuration not stated) | 95% (active) | 13% | 1 | 90% (active) | inactive | inactive | inactive | inactive
O=C(Cc1cccc(OCCCN(Cc2cccc(C(F)(F)F)c2Cl)CC(c2ccccc2)c2ccccc2)c1)NCc1ccco1 | 84% (active) | 2% | -6 | 94% (active) | inactive | inactive | inactive | inactive
O=C(NCCCCN1CCC(c2ccc3c(c2OCC(O)c2ccc(Cl)cc2)CCCC3)CC1)c1ccc(-c2ccc(C(F)(F)F)cc2)cc1 (configuration not stated) | 67% (active) | 100% (active) | -3 | 89% (active) | inactive | inactive | inactive | inactive
O=C(/C=C/c1ccc(Cl)c(Cl)c1)NCCCCCN1CCCC(CNS(=O)(=O)c2cccc(C(F)(F)F)c2)C1 (configuration not stated) | 0% | 73% (active) | 5 | 92% (active) | inactive | inactive | inactive | inactive
NCc1ccc(CNCc2cccc(-c3cccc(-c4nc5ccc(F)cc5[nH]4)c3)c2)cc1 | 34% | 15% | -2 | 101% (active) | inactive | inactive | inactive | inactive
COc1ccccc1CNc1ncc(-c2ccsc2)c(-c2nccs2)n1 | 84% (active) | 14% | 2 | 91% (active) | inactive | inactive | inactive | inactive
O=C(Nc1ccc(-c2cccc(-c3nc4ccccc4[nH]3)c2)cc1)c1cnn2cccnc12 | 36% | 64% (active) | -1 | 99% (active) | inactive | inactive | inactive | inactive
CC(=O)N(C)c1ccc(C(=O)Nc2cccc(-c3cccc(-c4nc5c(C)cccc5[nH]4)c3)c2)cc1 | 30% | 11% | -2 | 89% (active) | inactive | inactive | inactive | inactive
c1ccc(-c2nc(NCCCn3ccnc3)cc(-c3ccncc3)n2)cc1 | 100% (active) | 42% | -8 | 103% (active) | inactive | inactive | inactive | inactive
CC(C)c1ccc(CN2CCC(NC(=O)c3ccc(-c4cccc(Cl)c4)s3)CC2)cc1 | 6% | 50% (active) | 3 | 82% (active) | inactive | inactive | inactive | inactive
O=C(Nc1ccc2c(c1)CCC2)c1ccc(N2CCN(c3ccncc3)CC2)cc1 | 75% (active) | 72% (active) | 4 | 101% (active) | inactive | inactive | inactive | inactive
COc1ccc2nccc(N3CCC(CCNCc4ccc5c(n4)NC(=O)CO5)CC3)c2c1 | 50% (active) | 22% | -1 | 101% (active) | inactive | inactive | inactive | inactive
CCCCNCc1ccc(-c2nc(CN(CCCn3ccnc3)C(=O)C3COc4ccccc4O3)cs2)cc1 (configuration not stated) | 8% | 6% | -4 | 93% (active) | inactive | inactive | inactive | inactive
CCc1ccc(NC(=O)N(CCCn2ccnc2)Cc2csc(-c3ccc(CNCc4ccccc4)cc3)n2)cc1 | 39% | 9% | 3 | 103% (active) | inactive | inactive | inactive | inactive
COc1ccc(Nc2nccc(NCCNC(=O)Nc3cc(C)ccc3C)n2)cc1 | -3% | 10% | 2 | 85% (active) | inactive | inactive | inactive | inactive
COc1cc(CCN(C)Cc2ccc(OC)c(OC)c2)ccc1NC(=O)c1cccc2c(=O)c3cccc(F)c3[nH]c12 | 26% | 14% | 0 | 102% (active) | inactive | inactive | inactive | inactive
CC(C)NCC(O)Cn1c2ccc(Br)cc2c2cc(Br)ccc21 (configuration not stated) | 100% (active) | 100% (active) | -1 | 99% (active) | inactive | inactive | inactive | inactive
CC(C)CNCc1cccc(-c2ccc(CNc3ccc4ncccc4c3)cc2)c1 | 32% | 13% | -3 | 94% (active) | inactive | inactive | inactive | inactive
Cc1ccc(C(=O)N2CCc3cc4nccc(N5CCN6CCC[C@H]6C5)c4cc32)cc1 | 13% | 5% | -5 | 95% (active) | inactive | inactive | inactive | inactive
